Keap1 Nrf2 FP: Keap1-Nrf2 (human) interaction inhibition; Keap1 Kelch-Nrf2 peptide fluorescence polarization, 1536-well; hit rate 0.15% among 340,000; AID 504523; inhibition, % at 9.4 µM; Q14145; in the data active means inhibition above about 12%;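 further: human Keap1 Kelch domain with fluorescein labeled Nrf2 9mer peptide probe; 0% = neutral control wells and 100% = peptide positive control; higher means more block of Keap1 binding to Nrf2 peptide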
Target sequence (Q14145 whole entry, looked up, the tested form may be a part): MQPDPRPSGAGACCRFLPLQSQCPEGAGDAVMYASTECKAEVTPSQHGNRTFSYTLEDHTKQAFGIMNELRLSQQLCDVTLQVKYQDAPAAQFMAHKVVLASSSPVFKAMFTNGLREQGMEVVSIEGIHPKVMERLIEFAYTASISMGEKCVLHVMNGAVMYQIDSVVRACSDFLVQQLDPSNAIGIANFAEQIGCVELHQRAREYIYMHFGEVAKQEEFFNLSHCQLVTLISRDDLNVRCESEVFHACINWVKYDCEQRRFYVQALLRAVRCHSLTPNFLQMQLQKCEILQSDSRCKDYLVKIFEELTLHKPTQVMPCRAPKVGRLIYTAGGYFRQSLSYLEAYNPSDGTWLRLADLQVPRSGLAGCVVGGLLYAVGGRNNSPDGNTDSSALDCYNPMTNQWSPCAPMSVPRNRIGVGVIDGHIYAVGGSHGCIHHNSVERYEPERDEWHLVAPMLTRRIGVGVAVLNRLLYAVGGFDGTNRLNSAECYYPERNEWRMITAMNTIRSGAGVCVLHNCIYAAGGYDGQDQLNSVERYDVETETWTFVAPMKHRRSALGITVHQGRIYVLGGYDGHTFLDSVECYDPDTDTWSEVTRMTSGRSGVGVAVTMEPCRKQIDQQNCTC
RTF Ca sens inh: cardiac RTF calcium desensitization; P19429+P45379; hit rate 0.12% among 340,000; IANBD-labeled cardiac RTF, Ca2+ fluorescence; inhibition, % at 7.15 µM;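 active means inhibition above the mean inhibition of all tested compounds plus 3 SD, cut at about 17% in these data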;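 further: assay run at fixed EC70 calcium of 1.6 mM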
cardiac RTF act: cardiac RTF calcium sensitization; hit rate 0.24% among 340,000; activation, % at 7.2 µM; IANBD-labeled TnC RTF fluorescence at EC20 calcium; 0% EC20 calcium, 100% full calcium; P19429+P45379;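 active means activation above the mean over all tested compounds plus 3 SD, cut at about 30% in these data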;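 further: rise in fluorescence read as greater calcium sensitivity of cardiac thin filaments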
eLon inh: inhibitors of E. coli Lon protease; hit rate 0.42% among 360,000; inhibition, % at 7.94 µM; purified E. coli Lon protease, fluorescence polarization; AID 602123; P0A9M0; in the data active means inhibition above about 13%, passing the limit was not always enough;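 further: 0% = enzyme with probe and DMSO and 100% = no enzyme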
C-LANA FP: KSHV C-LANA DNA binding inhibition. MBP-C-LANA/FAM-LBS DNA binding, fluorescence polarization. inhibition, % at 9 µM. hit rate 0.078% among 340,000. AID 504423;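 active means highest replicate inhibition at or above 60% at 9 µM, even if other replicates fall short; inactive means all replicates below 60% inhibition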;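 further: 0% = neutral control wells and 100% = 4 µM acridine orange control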
E coli Lon conf: E. coli Lon inhibition confirmation; AID 602230; hit rate 31% among 1,400; purified E. coli Lon, fluorescence polarization; inhibition, % at 7.94 µM; shares compounds with eLon inh; in the data active means inhibition above about 16%;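 further: 0% = enzyme with probe and DMSO and 100% = no enzyme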
* hit, by the source's call; i = inactive; ? = inconclusive; / = no result shown; + = active, no number. The list is not random: actives were taken first. Their share in the collection is about 0.82%.

SMILES	Keap1 Nrf2 FP	RTF Ca sens inh	cardiac RTF act	eLon inh	C-LANA FP	E coli Lon conf
C[C@@H]1CCCCO[C@@H](CN(C)C(=O)Cc2ccccc2)[C@@H](C)CN([C@H](C)CO)C(=O)c2cc(NC(=O)C3CCCCC3)ccc2O1	/	/	/	1.8	/	/
CC(=O)Nc1cccc(-c2ccnc3c2CC(C)(C(=O)NCC2CC2)O3)c1 (stereo not given)	/	/	/	47.4*	/	-4.7
CC1(C)CC(NC(=S)Nc2ccc(S(N)(=O)=O)cc2)CC(C)(C)N1	-5.2	-1.9	6.3	4.1	-0.9	/
CCCC1OC23CCCCC2C(C#N)(C(=N)O3)C1(C#N)C#N (stereo not given)	6.5	-14.7	14.2	14.5	35.5	/
Cc1cc(NC(=O)c2ccco2)c(=O)n(Cc2cccc(C(F)(F)F)c2)c1	4.7	-8.0	-3.8	13.5	-0.8	/
COc1cc(O)c2c(c1)OC(C)(C)CC2=O	-4.8	11.7	0.4	2.7	-2.0	/
O=C(COc1cc(Cl)ccc1Cl)N1CCNC1=O	-3.3	3.1	-5.1	2.6	-1.5	/
CCn1c(=O)c2sccc2n2c(CCCC(=O)NCc3cccnc3)nnc12	-5.4	1.3	3.2	-16.4	1.8	/
N#Cc1c(NCCCO)nc(-c2ccccc2)c2c1CCCC2	-6.6	-9.7	21.0	14.4*	-0.4	-3.3
CC(C)C[C@@H](CN1CCC[C@H]1CN1C(=O)C(=O)NC[C@@H]1Cc1ccccc1)N1C[C@H](Cc2ccc(O)cc2)N(CC2CCCCCC2)C(=O)C1=O	/	/	/	11.1*	/	13.1
CCSC1=N/C(=C\c2ccc(-c3ccccc3[N+](=O)[O-])o2)C(=O)S1	7.9	-22.3	4.9	37.3*	11.8	-6.7
Cc1ccc(/C=C2\Oc3cc(OC(=O)N4CCOCC4)ccc3C2=O)cc1	-2.5	9.2	5.2	-11.7	0.9	/
CN(CCO)C(=O)c1c(NC(=O)c2ccccc2)sc2c1CCCC2	-3.9	-3.9	3.6	-1.8	1.4	/
CCCS(=O)(=O)NC(=O)C1(C)CCCN(C(=O)Cc2ccc3ccccc3c2)C1 (stereo not given)	/	/	/	-6.6	/	/
O=C1c2cccc3c([N+](=O)[O-])ccc(c23)C(=O)N1Cc1cccnc1	?	-17.5	19.9	50.9*	1.6	74.7*
O=C(COC(=O)COc1ccccc1)NC12CC3CC(CC(C3)C1)C2	-2.2	-2.0	-3.3	2.3	0.6	/
COc1ccc(OC)c(S(=O)(=O)N2CCC(C(=O)NCC3CCCO3)CC2)c1 (stereo not given)	-3.3	7.6	3.5	32.5*	-0.7	15.3
c1ccc(CSc2nnnn2-c2ccc3c(c2)OCCO3)nc1	-6.5	-1.3	-0.8	30.5*	2.8	-3.9
C=CCOc1cccc(C2C(C(=O)c3ccc(C)o3)=C(O)C(=O)N2c2nccs2)c1 (stereo not given)	?	-15.6	8.5	54.7*	31.6	126.1*
COc1ccccc1NS(=O)(=O)c1ccc(Cl)c(NC(=O)C(C)N2C(=O)c3ccccc3C2=O)c1 (stereo not given)	-3.4	-4.0	-0.8	-19.1	0.1	/
CC(=O)Nc1ccc(NC(=O)[C@H](C)NC(=O)c2ccco2)cc1	-2.2	-28.6	-0.9	52.8*	-0.9	-7.7
Nc1ccc(-c2nc3ccc(N)cc3[nH]2)cc1	0.1	1.1	2.5	2.6	0.1	/
COc1ccccc1-c1csc(Nc2ccc(Oc3ccccc3)cc2)n1	/	/	/	-8.6	/	/
COc1ccc(C2=CN3CCCCC3CC2=O)cc1OC (stereo not given)	-6.2	-4.2	1.4	-8.2	-0.6	/
O=C1[C@H]2[C@@H](c3ccccc3)N[C@]3(CCCN(Cc4ccco4)C3=O)[C@H]2C(=O)N1Cc1ccccc1	/	/	/	95.8*	/	-3.9
SMILES	Keap1 Nrf2 FP	RTF Ca sens inh	cardiac RTF act	eLon inh	C-LANA FP	E coli Lon conf
CCN(C(=O)COC(=O)c1cc2ccccc2cc1OC)c1c(N)n(Cc2ccccc2)c(=O)[nH]c1=O	-4.0	-7.3	-2.1	9.3	-0.7	/
CC(OC(=O)Cn1cnc2c1c(=O)n(C)c(=O)n2C)C(=O)Nc1ccc(Cl)cc1 (stereo not given)	-4.5	1.1	-1.0	26.5*	-0.3	-1.6
CC(C)C[C@H]1CN(CCCC[C@H]2CNC(=O)C(=O)N2CC2CCCCC2)C(=O)C(=O)N1CCc1ccccc1	/	/	/	-10.0	/	/
COc1ccc2c3c(cccc13)N(C)N=C2C	7.2	-15.9	7.6	36.7*	10.6	21.0*
O=c1oc2c3c4c(cc2s1)CCCN4CCC3	1.5	-16.9	7.8	46.0*	5.9	44.6*
Cc1cc(CN(C)C(=O)c2cc(COc3ccc(F)cc3Cl)on2)n[nH]1	-3.2	-6.8	-2.0	31.8*	-0.4	-4.1
CCN(CC)C(=O)[C@H]1CC(CC(=O)NCCN2CCOCC2)C(=O)N2CCc3c([nH]c4ccc(OC)cc34)[C@]12C (stereo not given in full)	-3.0	-4.3	-3.6	-3.5	0.7	/
CC(=O)N1CCN(c2ccc(S(=O)(=O)N3CCOCC3)cc2[N+](=O)[O-])CC1	-0.7	-0.7	-2.5	-3.1	1.9	/
CCc1ccc(OCC(=O)NNC(=S)NC(=O)C2CCCCC2)c(Br)c1	2.0	-0.1	-4.4	-1.3	0.6	/
O=S(=O)(Nc1ccc(S(=O)(=O)Nc2ncccn2)cc1)c1ccccc1	-2.9	-17.6	-2.1	-6.6	-2.3	/
CN1CCN(C(=O)c2ccc3c(c2)N(Cc2ccccc2F)C(=O)c2ccccc2S3=O)CC1 (stereo not given)	-5.6	0.7	4.2	15.8*	0.7	5.8
COc1ccc(-c2nnc(SCC(=O)N3CCOCC3)o2)cc1OC	0.1	1.6	7.3	13.8*	1.3	1.9
O=C(Cn1sc2ccccc2c1=O)NC12CC3CC(CC(C3)C1)C2	-1.3	-1.7	-0.9	16.1*	0.8	5.4
Nc1ccccc1N=Nc1ccccc1N	-1.3	-18.9	-3.8	48.5*	3.3	39.7*
COC(=O)c1ccc(Nc2c([N+](=O)[O-])ccc3nonc23)cc1	0.0	-1.1	6.2	4.0	1.2	/
N#Cc1ccc(S(=O)(=O)NC2CC2)cc1	-2.6	-8.6	-7.0	19.6*	0.5	41.6*
O=C1NC2c3c(I)sc(I)c3C(=O)C2O1 (stereo not given)	-1.8	-25.5	11.1	105.2*	12.0	16.6*
Cc1ccc(C(=O)OCC(=O)N2CCC(c3ccccc3)=N2)cc1	-6.3	-9.5	7.3	-9.4	-0.4	/
Cc1[nH]c2ccccc2c1/C=N/NC(=O)CNC(=O)c1ccco1	-5.4	/	/	-1.4	-0.5	/
CCC(CO)(CO)N(CC(=O)Nc1ccc(OC)cc1)CC(=O)Nc1ccc(OC)cc1	-9.4	-9.1	9.1	-4.7	-1.7	/
O=S(=O)(c1ccc2c(c1)OCCO2)N1CCC(n2cnc3cc(F)ccc32)CC1	2.7	-14.1	-5.1	16.6*	0.4	-37.8
CCOc1ccc(CCNC(=O)COC(=O)c2cccc(S(=O)(=O)N3CCOCC3)c2)cc1OCC	1.6	-9.9	-2.9	2.0	-1.2	/

High-throughput results deposited in PubChem BioAssay by several laboratories.
